The experiment can be described thus: signal-interfering artefacts in bead proximity readout – biochemical, AlphaScreen, HTS, counter-screen, dose response (AID 1259373). The settings on record: AlphaScreen optical interference counterscreen, cell-free. Background: Bead proximity is the source of the signal in Alpha formats.

In PubChem BioAssay AID1259373 (The Scripps Research Institute Molecular Screening Center, 2018) one finds IC50 data, which are given here for one compound.

SMILES strings stand for the structures. The list shows a part of the results. Activity calls are given as the source filed them. How the calls were made is not given here.

Usually IC50 stands for the concentration needed to halve the response being measured. `CCOC(=O)C1C2NC(=S)N(CC)C1(C)Oc1ccc(Cl)cc12` (stereo unspecified): the IC50 is > 8.6 µM (inactive).
